For some of these results: Measured potencies and affinities stand elsewhere. Calls of active or inactive are those of the source.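 Rule for the calls, unless noted: active = calcium signal ratio cut to more than 3 SD under the fully stimulated control mean yet still positive, in both repeats and the primary screen; inactive = the rest.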
Experiments:
[1] = test system: TRPC4 beta (transient receptor potential cation channel C4), mouse; assay: activators of mouse TRPC4 channel, confirmation, cell-based, Fluo4 calcium, HEK293 TRPC4beta/mu-opioid, duplicates, 10 µM (AID 2426;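 active = fluorescence ratio normalized to control raised more than 50% in primary screen plus both repeat runs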); conditions: Fluo4 calcium fluorescence, at 10 µM; stronger effect = higher value
[2] = test system: transient receptor potential cation channel C4 beta (TRPC4), mouse; assay: activators of mouse TRPC4 channel, confirmation, cell-based, second round, Fluo4, HEK293 TRPC4beta/mu-opioid, 1 µM (AID 2461;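 active = primary screen active and over 50% activation in each of two duplicate runs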); conditions: Fluo4 calcium fluorescence, at 1 µM; stronger effect = higher value
[3] = test system: TRPC4 (transient receptor potential cation channel C4 beta), mouse; assay: positive allosteric modulators of mouse TRPC4, confirmation, cell-based, second round, Fluo-4, HEK293 TRPC4beta/mu-opioid, 1 µM (AID 2554;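 active = primary screen hit whose fluorescence ratio, in both repeats, exceeds the weak agonist control mean by 3 SD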); conditions: DAMGO EC20, Fluo-4 calcium flux, at 1 µM; stronger effect = higher value
[4] = test system: TRPC4 beta (transient receptor potential cation channel C4), mouse; assay: positive allosteric modulators of mouse TRPC4, confirmation, cell-based, Fluo-4, HEK293 TRPC4beta/mu-opioid (AID 2555;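 active = primary screen hit whose calcium fluorescence ratio, in both repeats, exceeds the weak agonist control mean by 3 SD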); conditions: DAMGO EC20, Fluo-4 calcium flux, at 10 µM; stronger effect = higher value
[5] = molecular target: Short transient receptor potential channel 4 (Mus musculus) (UniProt Q9QUQ5); assay: inhibitors of mouse TRPC4 channel, confirmation, cell-based, Fluo4, HEK293 TRPC4beta/mu-opioid (AID 2636;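 active = calcium signal cut by more than 3 SD below the full-agonist control yet still positive, in both repeats and the earlier primary screen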); conditions: DAMGO, Fluo4 calcium flux, at 10 µM; stronger effect = higher value
Chain of Short transient receptor potential channel 4 (Mus musculus) (Q9QUQ5 whole entry, looked up): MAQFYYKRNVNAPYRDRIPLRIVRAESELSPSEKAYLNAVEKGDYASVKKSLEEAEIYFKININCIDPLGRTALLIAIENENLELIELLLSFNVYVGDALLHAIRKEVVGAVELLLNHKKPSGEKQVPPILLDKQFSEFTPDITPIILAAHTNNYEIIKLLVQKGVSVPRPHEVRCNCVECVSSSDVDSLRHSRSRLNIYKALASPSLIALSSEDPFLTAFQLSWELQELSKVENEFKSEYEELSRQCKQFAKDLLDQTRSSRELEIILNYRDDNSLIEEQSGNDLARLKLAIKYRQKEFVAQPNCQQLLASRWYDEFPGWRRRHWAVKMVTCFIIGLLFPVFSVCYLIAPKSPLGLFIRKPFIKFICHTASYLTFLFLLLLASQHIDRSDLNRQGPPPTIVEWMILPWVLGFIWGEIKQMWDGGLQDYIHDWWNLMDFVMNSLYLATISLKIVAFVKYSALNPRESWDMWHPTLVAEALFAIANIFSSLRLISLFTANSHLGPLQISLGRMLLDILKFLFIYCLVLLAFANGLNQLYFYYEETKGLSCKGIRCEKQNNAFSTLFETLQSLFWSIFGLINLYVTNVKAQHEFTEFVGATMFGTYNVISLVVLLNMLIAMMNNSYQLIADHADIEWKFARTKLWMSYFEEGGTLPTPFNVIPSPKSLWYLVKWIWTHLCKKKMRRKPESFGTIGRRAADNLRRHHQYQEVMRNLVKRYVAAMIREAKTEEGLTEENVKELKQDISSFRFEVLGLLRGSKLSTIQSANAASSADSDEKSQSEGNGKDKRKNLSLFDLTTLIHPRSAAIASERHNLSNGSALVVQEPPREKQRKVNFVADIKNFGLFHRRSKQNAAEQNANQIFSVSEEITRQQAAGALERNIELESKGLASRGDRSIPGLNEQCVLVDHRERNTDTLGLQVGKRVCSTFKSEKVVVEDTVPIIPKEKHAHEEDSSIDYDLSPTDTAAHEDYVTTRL

[6] = molecular target: Short transient receptor potential channel 4 (Mus musculus) (UniProt Q9QUQ5); assay: inhibitors of mouse TRPC4 channel, confirmation, cell-based, second round, Fluo4, HEK293 TRPC4beta/mu-opioid, 1 µM (AID 2637); conditions: Fluo4 calcium flux, DAMGO, at 1 µM; stronger effect = higher value;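 for inhibition: percent of integrated ratio relative to wells lacking test compound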
[7] = molecular target: Short transient receptor potential channel 4 (Mus musculus) (UniProt Q9QUQ5); assay: mouse TRPC4 channel activators, dose response, cell-based, HEK293 TRPC4/mu-opioid, Fluo-4 calcium (AID 434937;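 active = primary screen activator hit with a dose response curve and TRPC4 channel activation at any tested dose; inactive = no activation, no dose response, or not a primary hit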)
[8] = molecular target: Short transient receptor potential channel 4 (Mus musculus) (UniProt Q9QUQ5); assay: TRPC4 positive allosteric modulators, dose response, cell-based, HEK293 TRPC4/mu-opioid, Fluo-4 calcium, EC20 DAMGO (AID 434941;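 active = earlier screen potentiator hit that boosts the TRPC4 ion channel at some dose, with a dose response; inactive = no potentiation, no dose response, or not a prior hit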;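 note: calcium entry triggered by an EC20 dose of DAMGO at the co-expressed mu-opioid receptor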)
[9] = molecular target: Short transient receptor potential channel 6 (Mus musculus) (UniProt Q61143); assay: inhibition of mouse TRPC6 channel, confirmation, selectivity assay for TRPC4 inhibitor project, cell-based, HEK293, membrane potential dye, duplicate (AID 434948;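 active = active in primary screen and both duplicates, each dropping signal beyond three positive-control SD with fluorescence still positive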); conditions: HEK293 TRPC6, membrane potential dye fluorescence, at 10 µM, stimulated with maximal-effect acetylcholine; stronger effect = higher value
Chain of Short transient receptor potential channel 6 (Mus musculus) (Q61143 whole entry, looked up): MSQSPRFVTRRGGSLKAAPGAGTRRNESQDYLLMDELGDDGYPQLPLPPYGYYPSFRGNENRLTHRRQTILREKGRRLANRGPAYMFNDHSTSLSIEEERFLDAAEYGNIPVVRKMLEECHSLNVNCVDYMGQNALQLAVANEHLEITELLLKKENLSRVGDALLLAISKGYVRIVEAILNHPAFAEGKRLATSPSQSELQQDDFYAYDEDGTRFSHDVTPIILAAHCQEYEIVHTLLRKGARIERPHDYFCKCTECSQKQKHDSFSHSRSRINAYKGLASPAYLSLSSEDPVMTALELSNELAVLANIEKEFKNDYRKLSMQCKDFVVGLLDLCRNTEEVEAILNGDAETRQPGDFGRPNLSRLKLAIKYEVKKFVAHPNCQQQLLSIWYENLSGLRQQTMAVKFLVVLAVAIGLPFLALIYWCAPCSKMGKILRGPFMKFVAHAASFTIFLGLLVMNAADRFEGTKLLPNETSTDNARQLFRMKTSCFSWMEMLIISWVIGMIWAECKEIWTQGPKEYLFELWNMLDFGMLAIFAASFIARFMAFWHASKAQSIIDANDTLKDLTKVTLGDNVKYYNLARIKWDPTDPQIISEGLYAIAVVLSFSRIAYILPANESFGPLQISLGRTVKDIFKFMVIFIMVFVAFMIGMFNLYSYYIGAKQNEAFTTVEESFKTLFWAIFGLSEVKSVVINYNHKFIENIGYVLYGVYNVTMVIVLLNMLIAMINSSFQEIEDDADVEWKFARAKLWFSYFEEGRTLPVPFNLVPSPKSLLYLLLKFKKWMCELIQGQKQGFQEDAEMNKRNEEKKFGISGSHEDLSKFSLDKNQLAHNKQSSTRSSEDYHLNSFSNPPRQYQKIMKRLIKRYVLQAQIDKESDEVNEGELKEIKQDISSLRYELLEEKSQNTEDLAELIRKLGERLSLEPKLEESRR

[10] = molecular target: Short transient receptor potential channel 6 (Mus musculus) (UniProt Q61143); assay: activation of mouse TRPC6 channel, confirmation, selectivity assay for TRPC4 activator project, cell-based, HEK293, membrane potential dye, duplicate (AID 434950;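 active = membrane potential signal rise above negative control mean plus 3 SD in both duplicates, also active in the earlier TRPC4 screen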); conditions: HEK293 TRPC6, membrane potential fluorescence, at 10 µM; stronger effect = higher value
[11] = molecular target: Short transient receptor potential channel 6 (Mus musculus) (UniProt Q61143); assay: TRPC6 potentiation by TRPC4 potentiator hits, confirmation, selectivity assay for TRPC4 potentiator project, HEK293 cells, membrane potential dye, duplicate (AID 434952;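 active = compound raising the membrane signal above positive-control mean plus 3 SD in both repeats, and a primary screen hit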); conditions: HEK293 TRPC6, membrane potential dye fluorescence, at 10 µM, maximal acetylcholine added after compound; stronger effect = higher value
[12] = molecular target: Short transient receptor potential channel 4 (Mus musculus) (UniProt Q9QUQ5); assay: calcium flux activators in TRPC4/5HT1a cells, counter-screen for TRPC4 activator project, cell-based, second counter screen, HEK293 TRPC4/5HT1a, Fluo-4 (AID 434977;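 active = calcium signal rise above buffer-control mean plus 5 SD in both duplicates, and also a hit in the primary screen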); conditions: Fluo-4 calcium flux, at 10 µM; stronger effect = higher value
[13] = calcium flux inhibitors in TRPC4/5HT1a cells, confirmation, counter-screen for TRPC4 inhibitor project, cell-based, second counter screen, HEK293 TRPC4/5HT1a, Fluo-4 (AID 434978;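 active = primary screen active whose calcium signal fell more than 3 SD beyond the full-serotonin control mean in both duplicate plates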;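 for outcome: serotonin given first at submaximal then at maximal dose after compound preincubation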); conditions: Fluo-4 calcium flux, at 10 µM, serotonin added to trigger calcium flux; stronger effect = higher value
[14] = test system: TRPC4 (mouse), co-expressed with 5HT1a in HEK293; assay: calcium flux potentiators in TRPC4/5HT1a cells, confirmation, counter-screen for TRPC4 potentiator project, cell-based, second counter screen, HEK293 TRPC4/5HT1a, Fluo-4 (AID 434979;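 active = signal rise over 3 SD above mean of control wells given weak agonist, in both repeats and first screen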); conditions: Fluo-4 calcium flux, at 10 µM, serotonin added at its EC20 dose; stronger effect = higher value
[15] = calcium flux activation in mu-opioid HEK293 cells, confirmation, counter-screen for TRPC4 activator project, cell-based, HEK293 mu-opioid receptor line (AID 449723;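 active = hit in primary screen, with calcium signal over 5 SD above buffer well mean in both duplicates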;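 note: counter screen cells carry the mu-opioid receptor alone and lack TRPC4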); conditions: Fluo-4 calcium fluorescence, at 10 µM; stronger effect = higher value
[16] = calcium flux enhancement in mu-opioid HEK293 cells, confirmation, counter-screen for TRPC4 allosteric potentiator project, cell-based, HEK293 mu-opioid receptor line (AID 449724;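 active = calcium signal rise more than 3 SD above the low-dose agonist control mean, in both duplicate plates and the primary screen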); conditions: Fluo-4 calcium flux, at 10 µM, compound added before EC20 DAMGO stimulus; stronger effect = higher value

SMILES | outcome [1] | outcome [2] | outcome [3] | outcome [4] | inhibition [5] | outcome [6] | outcome [7] | outcome [8] | inhibition [9] | outcome [10] | outcome [11] | outcome [12] | inhibition [13] | outcome [14] | outcome [15] | outcome [16] | inhibition [6] | outcome [9] | outcome [13]
CCOc1ccc(Cl)cc1/C=N/O | inactive | inactive | inactive | inactive | 86% (active) | inactive | inactive | inactive | 2% (active) | inactive | inactive | inactive | 39.8% (active) | inactive | inactive | inactive |  |  | 
NC(=O)N/N=C1\c2ccccc2-c2c(C(N)=O)cccc21 | inactive | inactive | inactive | inactive | 80% (active) |  | inactive | inactive |  | inactive | inactive | inactive | 38.9% (active) | inactive | inactive | inactive | 65% (active) | inactive | 
Cc1n[nH]c(C)c1CCCCOc1ccccc1F | inactive | inactive | inactive | inactive | 98% (active) |  | inactive | inactive |  | inactive | inactive | inactive | 28.3% (active) | inactive | inactive | inactive | 65% (active) | inactive | 
CCC(O)C1CCN(Cc2cn(-c3ccc(OC)cc3)nc2-c2cccc(F)c2)CC1 (configuration not stated) | inactive | inactive | inactive | inactive | 98% (active) | inactive | inactive | inactive |  | inactive | inactive | inactive |  | inactive | inactive | inactive |  | inactive | inactive
O=C(Nc1ccccc1N1CCN(C(=O)c2ccc(Cl)cc2)CC1)c1cccc([N+](=O)[O-])c1 | inactive | inactive | inactive | inactive | 81% (active) |  | inactive | inactive |  | inactive | inactive | inactive | 36.6% (active) | inactive | inactive | inactive | 52% (active) | inactive | 
CC(C)Cc1cc(CN2CCCC(CO)(Cc3cccc(Cl)c3)C2)[nH]n1 (configuration not stated) | inactive | inactive | inactive | inactive | 91% (active) | inactive | inactive | inactive |  | inactive | inactive | inactive | 42.2% (active) | inactive | inactive | inactive |  | inactive | 
CCCN1C2=NCCN2c2cc(C)c(C)cc21 | inactive | inactive | inactive | inactive | 91% (active) |  | inactive | inactive | 40.5% (active) | inactive | inactive | inactive | 25.6% (active) | inactive | inactive | inactive | 48% (active) |  | 

From PubChem BioAssay
